From paper PMC4336329 (PLoS ONE, 2015)
About 14,000 (4.5%) of roughly 310,000 compounds showed an effect of 50% or more. The effect is printed as a negative number. The list comes from a sample in which strong results are over-represented; it also holds similar structures and randomly drawn compounds.

target: human ether-à-go-go-related gene (hERG) potassium channel (human, UniProt Q12809); assay: primary screen, population patch clamp on CHO cells stably expressing hERG; higher = less effect of the substance
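Further: peak tail current of the secondary pulse compared with the same well before compound.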

Chain of human ether-à-go-go-related gene (hERG) potassium channel (Q12809 whole entry, looked up): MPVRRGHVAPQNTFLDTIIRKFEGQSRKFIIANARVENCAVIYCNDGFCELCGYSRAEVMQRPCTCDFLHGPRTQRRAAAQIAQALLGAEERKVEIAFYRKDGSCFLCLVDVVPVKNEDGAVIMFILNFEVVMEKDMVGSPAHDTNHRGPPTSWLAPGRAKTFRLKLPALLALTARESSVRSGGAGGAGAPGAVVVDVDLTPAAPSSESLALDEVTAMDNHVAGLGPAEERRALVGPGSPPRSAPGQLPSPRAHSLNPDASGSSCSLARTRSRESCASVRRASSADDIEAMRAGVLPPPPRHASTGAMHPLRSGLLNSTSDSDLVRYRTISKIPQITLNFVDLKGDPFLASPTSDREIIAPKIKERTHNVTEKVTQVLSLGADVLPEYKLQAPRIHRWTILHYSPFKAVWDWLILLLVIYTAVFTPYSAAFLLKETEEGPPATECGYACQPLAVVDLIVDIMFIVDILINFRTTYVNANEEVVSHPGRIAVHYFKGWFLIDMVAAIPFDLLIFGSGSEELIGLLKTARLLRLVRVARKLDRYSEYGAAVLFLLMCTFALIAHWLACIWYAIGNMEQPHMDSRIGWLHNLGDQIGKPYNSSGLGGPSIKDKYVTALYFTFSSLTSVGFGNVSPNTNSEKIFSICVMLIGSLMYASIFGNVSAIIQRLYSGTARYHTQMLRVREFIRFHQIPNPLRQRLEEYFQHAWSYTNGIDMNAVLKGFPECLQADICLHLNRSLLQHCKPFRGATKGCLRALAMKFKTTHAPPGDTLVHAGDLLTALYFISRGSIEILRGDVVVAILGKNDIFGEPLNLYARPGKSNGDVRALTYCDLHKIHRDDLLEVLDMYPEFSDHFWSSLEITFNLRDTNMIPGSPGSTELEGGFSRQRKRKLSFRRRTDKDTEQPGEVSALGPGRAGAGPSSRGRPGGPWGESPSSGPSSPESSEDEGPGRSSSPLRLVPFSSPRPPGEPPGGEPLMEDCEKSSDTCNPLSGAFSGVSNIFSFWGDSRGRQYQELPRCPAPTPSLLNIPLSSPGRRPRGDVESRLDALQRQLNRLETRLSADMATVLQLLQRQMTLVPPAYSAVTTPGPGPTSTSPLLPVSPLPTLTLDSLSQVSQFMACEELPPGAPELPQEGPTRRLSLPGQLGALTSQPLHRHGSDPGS

| SMILES | hERG current change (%, negative = inhibition) at 10uM [%] |
| --- | --- |
| Cc1cc(OCC(=O)Nc2ccncc2)cc(C)c1Cl | 6.51 |
| CCOC(=O)N1CCN(Cc2cccs2)CC1 | 24.3 |
| CC1CC(C)CN(C(=O)c2cc(-c3ccncc3)nc3ccccc23)C1 (centres unmarked) | -35.5 |
| Cn1nc(-c2ccc(N3CCOCC3)c(NS(=O)(=O)c3ccccc3)c2)c2ccccc2c1=O | -15.6 |
| O=C(CSc1ccc(Cl)cc1)N1CCN(c2ncc(C(F)(F)F)cc2Cl)CC1 | -26 |
| Cc1onc(-c2c(F)cccc2Cl)c1C(=O)OCc1cnc(Cl)s1 | -3.61 |
| COc1ccccc1NS(=O)(=O)c1cc(-c2cnc(C3CC3)o2)ccc1C | 3.37 |
| O=C(CNC(=O)c1ccco1)OCc1ccc(C(=O)Oc2ccccc2)cc1 | -73.6 |
| O=C(NCCc1ccccc1)C(=S)N1CCCCC1 | 9.48 |
| CC(=O)Nc1ccc(NC(=O)c2cc(-n3cnnc3)ccc2Cl)cc1 | 15.7 |
| CCOC(=O)c1c(CSC(=N)N)n(-c2ccccc2)c2cc(Br)c(OC(C)=O)cc12 | -77.9 |
| COc1ccccc1N1CCN(CC(O)COc2cccc3ccccc23)CC1.Cl (centres unmarked) | -68.3 |
| Cc1ccccc1-c1noc(CCC(=O)NCc2ccco2)n1 | -2.05 |
| CCn1cc(C(=O)N2CCN(c3ccc(C(C)=O)cc3)CC2)c2cc(OC)c(OC)cc2c1=O | -44.3 |
| COC(=O)/C(=C\Nc1ccc(Cl)cc1Cl)NC(=O)c1ccccc1 | -4.83 |
| CCN(CC(=O)NC1CC1)S(=O)(=O)c1ccccc1 | 10 |
| CC(C)CC(=O)Nc1ccccc1Oc1ccccc1 | -2.96 |
| O=C(Cc1ccccc1)N1CCN(CC2CC=CCC2)CC1 (centres unmarked) | -3.05 |
| O=C(C1=C[C@H](c2ccccc2)C[C@H](OCc2ccc(CO)cc2)O1)N1CCN(Cc2ccc3c(c2)OCO3)CC1 | -39.5 |
| CCC(C)c1ccccc1N1CC(C(=O)N2CCN(C(=O)c3ccco3)CC2)CC1=O (centres unmarked) | -12.6 |
| Cc1cc2c(cc1S(=O)(=O)N1CCCC1)n(C)c(=O)c(=O)n2C | -4.62 |
| CSc1ccccc1NC(=O)c1ccc(N2CC3CC(C2)c2cccc(=O)n2C3)c(NC(=O)c2ccncc2)c1 (centres unmarked) | -30.1 |
| Cc1ccc(NC(=O)COC(=O)CCC(=O)c2ccc(Cl)cc2)cc1S(=O)(=O)N(C)C | -1.5 |

| SMILES | hERG current change (%, negative = inhibition) at 10uM [%] |
| --- | --- |
| Cc1ccc(CN(C(=O)c2cccs2)C2CCS(=O)(=O)C2)cc1 (centres unmarked) | -46.5 |
| CCOc1ccccc1C(=O)NCCCN1CCN(CCCNC(=O)c2ccccc2OCC)CC1 | -53.3 |
| CC(=O)c1c(C)nc2ccccc2c1N | -10.1 |
| Cc1cc(C)c(C(=O)N2CCCC(N3CCN(c4cccc(C(F)(F)F)c4)CC3)C2)o1 (centres unmarked) | -52.1 |
| Cc1nccn1CCOc1ccc(Cl)cc1.O=C(O)C(=O)O | -38.4 |
| CC(=O)Nc1ccc(NC(=O)CSc2ccc(-c3cccs3)nn2)cc1 | 11.4 |
| COc1ccc(OC)c(NS(=O)(=O)c2cc(OC)ccc2OC)c1 | -2.14 |
| O=C(NCCS(=O)(=O)c1ccc(Br)cc1)c1ccc(Cl)cc1 | -2.62 |
| O=C(Nc1ccc2c(c1)OCO2)c1c(F)cccc1F | 3.95 |
| CCOC(=O)c1sc(NC(=O)c2ccc3nc[nH]c3c2)nc1C | 8.25 |
| O=C(Nc1ccccc1Sc1ccccc1)c1ccc(F)cc1 | -7.65 |
| O=c1c(Cl)c(N2CCOCC2)cnn1-c1ncc(C(F)(F)F)cc1Cl | 5.44 |
| CCC(C)[C@H]1CNC(=O)C(=O)N1CCCc1cc(OC)c(OC)c(OC)c1 (some centres unmarked) | 9.16 |
| Cc1ccc2oc(=O)c3cc(C(=O)NCCCN4CCc5ccccc5C4)sc3c2c1 | -6.63 |
| Cc1ccc(C(=O)c2c3ccc([N+](=O)[O-])cc3[n+]([O-])n2CCCC(N)=O)cc1 | -36.6 |
| C/C(=N\NC(=O)c1ccc(C)cc1C)c1ccc(-n2ccnc2)cc1 | -16.6 |
| N#Cc1ccccc1OCCCN1CCC(Cc2ccccc2)CC1.O=C(O)C(=O)O | -80 |
| O=C(CCN1C(=O)c2ccccc2C1=O)Nn1cnnc1 | -0.368 |
| O=C(COc1ccc(Cl)cc1)NC(=S)Nc1ccccc1N1CCOCC1 | 17.4 |
| CC(OC(=O)CCCNC(=O)c1ccc(Cl)cc1)C(=O)N(C)Cc1ccccc1 (centres unmarked) | -54.2 |
| O=C(CSc1ccccn1)Nc1ccc2c(c1)OCCO2 | 8.07 |
| CCN(CC)S(=O)(=O)c1ccc(Cl)c(C(=O)NC2CCN(Cc3ccccc3)CC2)c1.Cl | -28.8 |
| CC(Oc1ccc(Br)cc1)C(=O)NC1CCN(Cc2ccccc2)CC1 (centres unmarked) | -80.4 |

| SMILES | hERG current change (%, negative = inhibition) at 10uM [%] |
| --- | --- |
| CCn1c(CNC(=O)c2ccccc2Br)nnc1SCC(=O)Nc1nncs1 | 3.2 |
| O=C(Nc1ccc2c(c1)OCCO2)c1ccc(Br)cc1 | -3.81 |
| N#Cc1cc(Nc2c(N)nc[nH]c2=O)c([N+](=O)[O-])cc1C#N | 8.95 |
| Cc1cc(C)n(CC(C)NC(=O)c2cc(COc3c(F)cccc3F)on2)n1 (centres unmarked) | 1.49 |
| O=C1CCCN1CCCNS(=O)(=O)c1ccc(F)cc1F | 8.77 |
| O=C(Cn1cncn1)NCc1cccc(OC(F)F)c1 | 7.23 |
| CNC(=O)CSc1nnc(-c2ccco2)n1-c1ccc(C)cc1 | -49.5 |
| CCS(=O)(=O)Nc1ccc(C2=NN(S(=O)(=O)c3ccc(F)cc3)C(c3ccco3)C2)cc1 (centres unmarked) | -38.8 |
| CCn1cnc2cc(NCc3ccc(Cl)cc3)ccc21 | -68 |
| O=C1C=C(Nc2ccc(Cl)cc2)C(=O)N1c1ccc(Cl)cc1 | 9.57 |
| Cc1nc(NCCc2ccccc2)c(C#N)c(C)c1[N+](=O)[O-] | 6.5 |
| COC(C(=O)Nc1ccc(F)c(F)c1)c1ccccc1 (centres unmarked) | -13.7 |
| Nc1nc(Oc2ccc(F)cc2)c(Br)c(=O)[nH]1 | 7.49 |
| CCC(/C=C1\Sc2ccc(OC)cc2N1CCO)=C\c1sc2ccc(OC)cc2[n+]1CCO.[Cl-] | -72.9 |
| CCC(C)NC(=O)C1CCN(c2nc(OC)nc(OC)n2)CC1 (centres unmarked) | -4.66 |
| CC(C)Oc1ccc(S(=O)(=O)N2CCOCC2)cc1NC(=O)C1CCCCC1 | -19.6 |
| COCCN(CC(=O)NC1CCCCC1)C(=O)CCCC(=O)Nc1ccccn1 | 10 |
| O=C(c1cc(-c2ccc(Br)cc2)nc2ccccc12)N1CCC1 | -44.4 |
| Cc1cc(NC(=O)Cn2nnc(-c3ccccc3N)n2)no1 | 11.8 |
| Cn1c(=O)c([N+](=O)[O-])c(NCC2CCCO2)c2ccccc21 (centres unmarked) | 0.511 |
| Cn1c(=NC(=O)c2ccco2)sc2ccccc21 | 11.6 |
| CCc1noc(C)c1C(=O)OCC(=O)N(CC)c1c(N)n(Cc2ccccc2)c(=O)[nH]c1=O | 10.9 |
| C=CCNC(=O)CN1CCC(n2c(C)nc3cc(C(F)(F)F)ccc32)CC1 | -62.1 |

| SMILES | hERG current change (%, negative = inhibition) at 10uM [%] |
| --- | --- |
| CCc1cc(C(=O)NNC(=O)CCN2CCN(c3ccccc3)CC2)sc1C | 11.8 |
| Cc1ccn(CCC(=O)O)n1 | 26.6 |
| O=C(CSc1nnc(CNC(=O)c2ccccc2)o1)NCc1ccco1 | -0.224 |
| CCC(C)NC(=S)N1CCN(C(c2ccccc2)c2ccccc2)CC1 (centres unmarked) | -59.6 |
| N#Cc1ccccc1NC(=S)NC(=O)C1CCC1 | 9.95 |
| COC(=O)CSc1cc(C)nc2ccc(OC)cc12 | 1.44 |
| C/C(=N/NC(N)=S)c1cc2ccc(O)cc2oc1=O | 21.7 |
| O=C(NCC1CCCO1)c1ccc(COc2ccccc2)cc1 (centres unmarked) | -56.3 |
| COc1ccc(CNC(=O)CC(C)S(=O)(=O)c2ccc3c(c2)NC(=O)CO3)cc1 (centres unmarked) | 10.1 |
| CN1CCN(CC(O)COc2ccc(OCC(O)CN3CCN(C)CC3)cc2)CC1 (centres unmarked) | -7.27 |
| CCN1CC(CN(C)Cc2nc(-c3ccc(C(F)(F)F)cc3)no2)CC1=O (centres unmarked) | -28.9 |
| Cc1cc(=O)n2c3ccccc3n(CC(O)CN3CCCC3)c2c1C#N (centres unmarked) | -44.8 |
| O=C1c2ccccc2C(=O)N1CCC(c1ccc(F)cc1)c1ccco1 (centres unmarked) | -6.1 |
| O=C(/C=C/c1ccc2c(c1)OCO2)Nc1cc(S(=O)(=O)N2CCOCC2)ccc1N1CCOCC1 | -55.9 |
| CCCn1nnnc1NCc1ccc(C(C)C)cc1 | 4.94 |
| CCC(C(=O)NCCc1ccccc1OC)n1nc(C)c2c(C)n(-c3ccccc3)nc2c1=O (centres unmarked) | -30 |
| COc1ccc(C)cc1NC(=O)CCN1CCN(C/C=C/c2ccccc2)CC1 | -77.1 |
| COc1ccc(S(=O)(=O)NCc2ccccn2)cc1NC(=O)c1ccc(Cl)cc1 | -68.8 |
| Cc1ccc2nc(SCC(=O)Nc3ccc(F)c([N+](=O)[O-])c3)[nH]c2c1 | -2.06 |
| CCN(CC(=O)NCc1ccc(F)cc1)C(=O)CCNS(=O)(=O)c1cccc(C)c1 | -51.9 |
